Test results reported in PubChem BioAssay AID651650 (Sanford-Burnham Center for Chemical Genomics, 2012).

These compounds were tested against Neuropilin-1 (Homo sapiens) (UniProt O14786) (assay: blockers of CendR peptide binding to NRP-1 – biochemical, FP and AlphaScreen panel, dose response (AID 651650)). Conditions: NRP-1 b1b2 / RPARPAR peptide binding, FP or AlphaScreen; run 1, at 100 µM (top of the series).
Chain of Neuropilin-1 (Homo sapiens) (O14786 whole entry, looked up): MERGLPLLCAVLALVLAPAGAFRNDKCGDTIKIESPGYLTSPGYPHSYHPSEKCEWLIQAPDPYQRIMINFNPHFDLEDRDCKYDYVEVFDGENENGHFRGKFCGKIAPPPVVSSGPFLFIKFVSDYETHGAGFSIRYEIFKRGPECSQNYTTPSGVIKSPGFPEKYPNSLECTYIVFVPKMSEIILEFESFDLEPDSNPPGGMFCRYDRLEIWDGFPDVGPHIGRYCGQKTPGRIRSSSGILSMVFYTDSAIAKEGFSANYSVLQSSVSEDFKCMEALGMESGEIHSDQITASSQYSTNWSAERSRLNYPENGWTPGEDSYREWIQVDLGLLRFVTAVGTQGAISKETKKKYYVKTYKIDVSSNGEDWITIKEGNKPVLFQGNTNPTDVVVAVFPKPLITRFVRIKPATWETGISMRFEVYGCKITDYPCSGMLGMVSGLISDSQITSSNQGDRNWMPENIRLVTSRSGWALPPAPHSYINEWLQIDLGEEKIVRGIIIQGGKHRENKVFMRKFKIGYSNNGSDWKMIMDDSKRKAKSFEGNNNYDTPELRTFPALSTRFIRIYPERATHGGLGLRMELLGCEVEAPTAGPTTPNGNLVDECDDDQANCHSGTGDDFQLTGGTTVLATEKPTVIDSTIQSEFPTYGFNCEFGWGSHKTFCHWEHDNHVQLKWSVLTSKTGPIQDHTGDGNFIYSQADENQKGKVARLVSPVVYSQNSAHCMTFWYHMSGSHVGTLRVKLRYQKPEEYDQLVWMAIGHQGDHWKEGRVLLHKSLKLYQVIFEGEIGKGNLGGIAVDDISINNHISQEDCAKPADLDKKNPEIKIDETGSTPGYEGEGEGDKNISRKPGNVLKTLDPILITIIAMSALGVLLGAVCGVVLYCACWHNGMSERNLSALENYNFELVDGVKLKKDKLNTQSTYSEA

| SMILES | inhibition [%] |
| --- | --- |
| C=CCN1C(=O)C2(C(C(=O)OCC)=C(N)Oc3ccccc32)c2c1c1ccccc1oc2=O (centres undefined) | 4.11 |
| COC(=O)C1=C(c2cccc(C#N)c2)C[C@@H]2CC[C@H]1N2C(=O)NCCO | 39.7 |
| CCC(=NCCc1ccccc1)c1c(O)n(C2CCCCC2)c(=O)[nH]c1=O | 42.9 |
| Cc1ccc(C(=O)C2CN3CCC2CC3)cc1 (centres undefined) | 26.3 |
| COC(=O)C1=C(c2ccc(F)cc2OCc2ccccc2)C[C@@H]2CC[C@H]1N2C(=O)NCCNC(C)=O | 95.9 |
| O=S(=O)(c1cc(Cl)cc(Cl)c1)N1Cc2cc(-c3ccccc3)ccc2-n2nncc2C1 | 13.6 |
| O=C1C=CC(=O)C2C1C1(Cl)C(Cl)=C(Cl)C2(Cl)C1(Cl)Cl (centres undefined) | 44.9 |
| CCC1C2Cc3ccc(O)cc3C1(CC)CCN2C (centres undefined) | 3.24 |
| Cc1ccc(C2(O)CCN3CCCCC32)cc1 (centres undefined) | -5.87 |
| CC(=O)OC1CC[C@]2(C#N)[C@H]3CC[C@]4(C)[C@H](C5C=CC(=O)O5)CCC4(O)C3CCC2(O)C1 (some centres undefined) | 58.3 |
| CC1(C)CN=C(Nc2ccc(F)c(Cl)c2)S1 | 82.2 |
| Cc1c(NP(=O)(C(C)(C)C)C(C)(C)C)c(=O)n(-c2ccccc2)n1C | 31.8 |
| CN1C[C@H](CO)C=C2c3cccc4[nH]cc(c34)C[C@H]21 | 51.6 |
| Cc1ccc(Cn2nnnc2CN2CCC(n3nnc4ccccc43)CC2)cc1 | 15.9 |
